The structures appear in SMILES notation. For some of these results: Potency and affinity values are given separately.

Holding throughout (set-up): scale not given: direction of the effect not stated beside the values
Experiment [1] concerns the target Protein translocase subunit SecA (Escherichia coli (strain K12)) (UniProt P10408). The experiment in a line: Assay to Identify E. coli SecA ATPase Inhibitors. Type of experiment: functional. To be noted: 30 µM.
The target in experiment [2] is T1, Ubiquitin-activating enzyme e1, putative (Leishmania donovani (strain BPK282A1)) (UniProt E9BSI1).
T1 sequence (whole entry): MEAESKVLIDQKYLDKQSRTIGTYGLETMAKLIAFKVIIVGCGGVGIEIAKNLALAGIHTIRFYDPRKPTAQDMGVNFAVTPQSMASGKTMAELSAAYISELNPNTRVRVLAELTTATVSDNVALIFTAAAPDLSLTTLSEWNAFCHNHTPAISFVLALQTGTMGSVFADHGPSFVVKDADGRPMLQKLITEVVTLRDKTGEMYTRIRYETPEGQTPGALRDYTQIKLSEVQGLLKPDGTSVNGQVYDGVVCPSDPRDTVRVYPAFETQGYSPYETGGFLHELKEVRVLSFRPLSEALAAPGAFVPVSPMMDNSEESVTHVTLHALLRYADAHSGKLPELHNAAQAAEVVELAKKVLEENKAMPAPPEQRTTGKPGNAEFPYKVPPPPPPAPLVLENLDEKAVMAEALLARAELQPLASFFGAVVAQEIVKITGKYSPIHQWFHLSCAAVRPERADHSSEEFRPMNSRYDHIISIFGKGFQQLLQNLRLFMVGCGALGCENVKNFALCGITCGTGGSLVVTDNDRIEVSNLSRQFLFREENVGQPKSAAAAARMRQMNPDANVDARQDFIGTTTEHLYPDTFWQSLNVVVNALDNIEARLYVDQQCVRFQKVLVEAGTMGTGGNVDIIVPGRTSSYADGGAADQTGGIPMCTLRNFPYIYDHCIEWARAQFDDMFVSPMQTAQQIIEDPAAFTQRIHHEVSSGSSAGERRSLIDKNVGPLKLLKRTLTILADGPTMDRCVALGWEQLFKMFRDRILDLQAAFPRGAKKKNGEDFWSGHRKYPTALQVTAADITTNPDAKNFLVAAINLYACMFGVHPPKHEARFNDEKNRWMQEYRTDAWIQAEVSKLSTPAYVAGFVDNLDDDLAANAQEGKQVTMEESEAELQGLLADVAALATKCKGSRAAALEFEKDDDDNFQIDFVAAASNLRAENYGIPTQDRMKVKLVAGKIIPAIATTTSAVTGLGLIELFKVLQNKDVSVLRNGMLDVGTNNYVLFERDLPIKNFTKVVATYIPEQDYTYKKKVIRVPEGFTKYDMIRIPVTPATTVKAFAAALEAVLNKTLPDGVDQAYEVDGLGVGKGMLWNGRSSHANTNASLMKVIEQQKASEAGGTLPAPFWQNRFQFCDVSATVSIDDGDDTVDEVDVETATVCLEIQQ
The experiment can be described thus: Leishmania donovani Ubiquitin Activating Enzyme (LdE1). To be noted: 30 µM. Type of experiment: functional.

Experiment [3] concerns the target AMP-activated protein kinase, AMPK (Homo sapiens) (UniProt P54646+O43741+P54619+Q9UGJ0+Q9Y478+Q13131+Q9UGI9). The experiment in a line: AMP-dependent Kinase enzyme assay. An in vitro enzyme assay that detects ADP turnover that is directly proportional to AMPK activity. This uses naive AMPK that is activated during the assay with MK-8722. The experiment is classed as functional. To be noted: 30 µM.

Experiment [4] has as its target Sialic acid-binding Ig-like lectin 9 (Homo sapiens) (UniProt Q9Y336). The experiment in a line: Hs-Siglec9 ALPHAscreen SOP 20170721. To be noted: 10 µM. On the technique in general: Alpha assays give light when donor and acceptor beads are brought close together.
Experiment [5] deals with Trypanosoma cruzi. The experiment can be described thus: Trypanosoma cruzi phosphomannomutase and mannose-1-phosphate guanylyltransferase assay. The experiment is classed as functional. To be noted: 10 µM.
Experiment [6] concerns the target T2, Arginase-2, mitochondrial (Homo sapiens) (UniProt P78540).
T2 sequence (whole entry): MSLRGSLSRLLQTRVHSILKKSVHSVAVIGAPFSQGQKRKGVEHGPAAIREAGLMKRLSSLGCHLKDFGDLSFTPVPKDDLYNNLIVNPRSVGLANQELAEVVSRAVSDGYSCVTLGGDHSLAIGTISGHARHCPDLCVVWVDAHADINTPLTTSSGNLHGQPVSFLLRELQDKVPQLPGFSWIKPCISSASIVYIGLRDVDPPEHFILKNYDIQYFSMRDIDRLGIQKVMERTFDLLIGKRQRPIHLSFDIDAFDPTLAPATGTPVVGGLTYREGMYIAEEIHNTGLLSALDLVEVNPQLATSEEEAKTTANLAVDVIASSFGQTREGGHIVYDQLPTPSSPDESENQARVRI
The experiment can be described thus: in vitro enzyme assay to detect the production of urea directly proportional to the activity of Arginase II. Also: in the data most compounds retested in dose-response had high values. Type of experiment: functional. To be noted: 33.3 µM.

For experiment [7], the target named is T3, Proteasome subunit beta (Trypanosoma cruzi) (UniProt O96673).
T3 sequence (whole entry): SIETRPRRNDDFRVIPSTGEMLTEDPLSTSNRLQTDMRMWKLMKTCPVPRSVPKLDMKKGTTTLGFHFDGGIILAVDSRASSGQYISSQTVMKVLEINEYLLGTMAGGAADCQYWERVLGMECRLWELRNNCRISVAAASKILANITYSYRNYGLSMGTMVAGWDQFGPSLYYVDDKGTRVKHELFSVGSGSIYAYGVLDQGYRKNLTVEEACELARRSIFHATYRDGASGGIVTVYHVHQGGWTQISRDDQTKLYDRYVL
The experiment can be described thus: Trypanosoma cruzi proteasome chymotrypsin-like activity (TcProtChymo) assay. Also: in the data most compounds retested in dose-response had high values. Type of experiment: functional. To be noted: 9.37 µM.

Experiment [8] is filed under the species Homo sapiens. The experiment can be described thus: To identify inhibition of the IFN signalling (Jak-Stat) pathway via expression of an eGFP reporter gene under the control of an IFN-stimulated response element (ISRE) containing MxA promoter. Type of experiment: functional. To be noted: 30 µM. A general note: In a reporter assay the amount or activity of a reporter protein is the signal.

The target in experiment [9] is T4, Tyrosyl-tRNA synthetase, putative (Trypanosoma cruzi (strain CL Brener)) (UniProt Q4DSP6).
T4 sequence (whole entry): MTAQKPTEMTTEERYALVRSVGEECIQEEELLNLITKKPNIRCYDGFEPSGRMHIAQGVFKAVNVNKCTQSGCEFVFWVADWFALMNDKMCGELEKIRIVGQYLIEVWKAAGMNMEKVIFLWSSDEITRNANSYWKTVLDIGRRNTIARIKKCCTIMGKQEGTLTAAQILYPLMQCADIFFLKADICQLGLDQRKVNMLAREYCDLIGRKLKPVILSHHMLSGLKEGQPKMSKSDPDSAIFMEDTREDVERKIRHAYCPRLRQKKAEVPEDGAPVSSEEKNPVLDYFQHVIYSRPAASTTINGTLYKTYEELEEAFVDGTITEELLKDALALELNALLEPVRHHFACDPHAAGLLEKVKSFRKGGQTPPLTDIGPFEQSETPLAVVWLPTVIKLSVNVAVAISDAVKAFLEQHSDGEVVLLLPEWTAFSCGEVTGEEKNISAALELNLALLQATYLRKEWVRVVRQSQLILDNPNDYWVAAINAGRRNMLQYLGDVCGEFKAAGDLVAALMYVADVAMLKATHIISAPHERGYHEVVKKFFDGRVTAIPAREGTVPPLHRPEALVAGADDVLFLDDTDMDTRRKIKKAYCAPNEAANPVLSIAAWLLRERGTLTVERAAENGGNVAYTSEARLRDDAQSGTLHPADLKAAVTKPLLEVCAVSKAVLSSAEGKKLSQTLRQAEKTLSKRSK
The experiment can be described thus: Trypanosoma cruzi tyrosyl tRNA synthetase (TcYRS) _High Tyrosine SOP. Also: in the data most compounds retested in dose-response had high values. The experiment is classed as functional. To be noted: 30 µM.

The target in experiment [10] is T4, Tyrosyl-tRNA synthetase, putative (Trypanosoma cruzi (strain CL Brener)). The experiment can be described thus: Trypanosoma cruzi tyrosyl tRNA synthetase (TcYRS) SOP. To be noted: 30 µM. The experiment is classed as functional.
In experiment [11] the target is Chromo domain-containing protein 1 (Saccharomyces cerevisiae (strain ATCC 204508 / S288c) (Baker's yeast)) (UniProt P32657). The experiment can be described thus: ScCHD-1 Enzyme Inhibition Assay. Also: in the data most compounds retested in dose-response had high values. The experiment is classed as functional. To be noted: 30 µM.
Chromo domain-containing protein 1 (Saccharomyces cerevisiae (strain ATCC 204508 / S288c) (Baker's yeast)), sequence (P32657 whole entry, the tested form may be a part): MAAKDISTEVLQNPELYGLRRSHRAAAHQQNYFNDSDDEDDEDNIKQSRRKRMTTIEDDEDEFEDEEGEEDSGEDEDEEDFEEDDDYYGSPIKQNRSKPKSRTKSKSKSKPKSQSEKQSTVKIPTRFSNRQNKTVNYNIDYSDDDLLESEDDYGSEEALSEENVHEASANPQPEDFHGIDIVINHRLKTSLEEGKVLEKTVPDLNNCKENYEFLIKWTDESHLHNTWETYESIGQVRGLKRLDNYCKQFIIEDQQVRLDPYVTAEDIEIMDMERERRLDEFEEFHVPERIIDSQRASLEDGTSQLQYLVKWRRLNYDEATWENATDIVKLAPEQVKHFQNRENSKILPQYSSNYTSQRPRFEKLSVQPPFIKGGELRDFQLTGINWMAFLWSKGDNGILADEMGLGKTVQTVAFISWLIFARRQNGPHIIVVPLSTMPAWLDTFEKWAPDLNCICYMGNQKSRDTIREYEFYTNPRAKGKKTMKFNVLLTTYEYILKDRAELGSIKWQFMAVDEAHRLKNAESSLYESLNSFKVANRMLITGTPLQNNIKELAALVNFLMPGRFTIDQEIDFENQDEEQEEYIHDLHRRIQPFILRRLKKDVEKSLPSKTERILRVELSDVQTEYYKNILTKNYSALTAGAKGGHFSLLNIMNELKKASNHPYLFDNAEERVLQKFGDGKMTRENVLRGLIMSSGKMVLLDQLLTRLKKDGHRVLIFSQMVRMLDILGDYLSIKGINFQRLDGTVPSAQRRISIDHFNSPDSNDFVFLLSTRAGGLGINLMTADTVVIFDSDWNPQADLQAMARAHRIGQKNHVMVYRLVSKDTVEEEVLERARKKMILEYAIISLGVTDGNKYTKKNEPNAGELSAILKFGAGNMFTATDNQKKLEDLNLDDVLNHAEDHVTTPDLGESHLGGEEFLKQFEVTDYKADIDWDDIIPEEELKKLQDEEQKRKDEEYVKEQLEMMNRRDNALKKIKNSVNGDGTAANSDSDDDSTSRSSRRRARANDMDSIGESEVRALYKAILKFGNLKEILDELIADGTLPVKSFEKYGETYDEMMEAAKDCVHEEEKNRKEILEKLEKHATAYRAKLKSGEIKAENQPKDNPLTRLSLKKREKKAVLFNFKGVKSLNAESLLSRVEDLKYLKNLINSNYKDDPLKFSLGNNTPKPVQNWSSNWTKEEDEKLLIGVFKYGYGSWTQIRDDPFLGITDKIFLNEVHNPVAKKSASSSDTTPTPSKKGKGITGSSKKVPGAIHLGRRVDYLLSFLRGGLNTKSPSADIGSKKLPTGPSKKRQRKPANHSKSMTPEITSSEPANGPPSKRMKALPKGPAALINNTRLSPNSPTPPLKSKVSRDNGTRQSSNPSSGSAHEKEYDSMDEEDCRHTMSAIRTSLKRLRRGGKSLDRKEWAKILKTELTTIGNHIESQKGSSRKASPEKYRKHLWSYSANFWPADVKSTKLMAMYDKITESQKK

Protein translocase subunit SecA (Escherichia coli (strain K12)), sequence (P10408 whole entry): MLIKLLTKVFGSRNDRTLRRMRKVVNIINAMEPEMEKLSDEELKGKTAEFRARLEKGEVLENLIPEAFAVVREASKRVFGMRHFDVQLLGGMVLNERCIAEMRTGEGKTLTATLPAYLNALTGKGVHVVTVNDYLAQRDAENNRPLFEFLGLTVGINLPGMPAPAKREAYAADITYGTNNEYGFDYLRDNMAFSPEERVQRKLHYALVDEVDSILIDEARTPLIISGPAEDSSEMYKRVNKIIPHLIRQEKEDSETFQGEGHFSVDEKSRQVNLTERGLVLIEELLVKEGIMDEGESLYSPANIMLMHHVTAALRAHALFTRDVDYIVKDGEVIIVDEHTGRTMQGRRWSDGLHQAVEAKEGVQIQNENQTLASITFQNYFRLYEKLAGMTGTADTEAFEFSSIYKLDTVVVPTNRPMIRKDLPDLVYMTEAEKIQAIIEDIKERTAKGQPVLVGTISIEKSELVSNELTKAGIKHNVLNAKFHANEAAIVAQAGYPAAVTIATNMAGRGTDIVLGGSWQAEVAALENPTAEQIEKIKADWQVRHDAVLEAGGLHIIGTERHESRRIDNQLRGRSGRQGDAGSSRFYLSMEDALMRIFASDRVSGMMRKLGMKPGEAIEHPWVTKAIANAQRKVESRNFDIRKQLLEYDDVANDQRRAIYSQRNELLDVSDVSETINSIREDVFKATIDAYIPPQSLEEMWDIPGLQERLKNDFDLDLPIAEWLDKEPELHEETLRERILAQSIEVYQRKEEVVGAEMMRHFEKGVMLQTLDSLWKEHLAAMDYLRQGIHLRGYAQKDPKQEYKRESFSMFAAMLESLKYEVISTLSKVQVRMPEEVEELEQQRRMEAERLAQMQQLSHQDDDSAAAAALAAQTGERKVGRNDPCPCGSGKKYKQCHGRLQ
Sialic acid-binding Ig-like lectin 9 (Homo sapiens), sequence (Q9Y336 whole entry): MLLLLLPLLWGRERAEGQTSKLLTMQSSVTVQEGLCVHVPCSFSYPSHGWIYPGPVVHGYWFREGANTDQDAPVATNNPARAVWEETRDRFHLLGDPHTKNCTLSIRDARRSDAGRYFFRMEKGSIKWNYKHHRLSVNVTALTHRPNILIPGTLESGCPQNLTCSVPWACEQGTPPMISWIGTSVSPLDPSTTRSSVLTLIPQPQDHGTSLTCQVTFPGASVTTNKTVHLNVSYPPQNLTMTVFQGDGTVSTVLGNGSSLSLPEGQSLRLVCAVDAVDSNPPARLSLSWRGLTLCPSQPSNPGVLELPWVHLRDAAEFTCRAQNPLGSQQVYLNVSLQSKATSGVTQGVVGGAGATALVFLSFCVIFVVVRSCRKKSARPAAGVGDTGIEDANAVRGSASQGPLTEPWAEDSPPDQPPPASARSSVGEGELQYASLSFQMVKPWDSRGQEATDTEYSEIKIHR

Turning to `Cc1cc(C)n(CC(=O)NC(Cc2ccsc2)c2ccccn2)c(=O)n1` (stereo unspecified), the Percent Effect was -10.3% in experiment [1]; 12.2% in experiment [2]; -6.03% in [3]; 12.5% in [4]; 8.5% in experiment [5]; -4.87% in experiment [6]. In addition, the Percent Effect in experiment [7] is 9.2%; in [8], -8.13%; in [9], 5.38%; in experiment [10] it was 11.7%; in experiment [11], -22.9%.
With `CN(C)S(=O)(=O)N1CCN(c2nccc(C(F)(F)F)n2)CC1`, the Percent Effect in experiment [1] was -2.09%; in experiment [2], 5.48%; in [3] it was 8.09%; in experiment [4] it was 4.91%; in experiment [5] it was 7.64%; in [6], 0.909%. In addition, the Percent Effect in experiment [7] was 10.5%; in experiment [8] it was 9.93%; in experiment [9], 5.38%; in experiment [10] it was 12.5%; in experiment [11], -3.75%.
In the case of `Cc1ccc(C(=O)N2CCN(Cc3nc(C(C)C)no3)CC2)c(=O)[nH]1`, the Percent Effect in [1] is -7.78%; in experiment [2] it was 2.7%; in experiment [3] it was -5.78%; in experiment [4], 5.72%; in [5], -4.36%; in [6], -2.77%. Besides, the Percent Effect in [7] was -4.49%; in experiment [8], 13.8%; in experiment [9], 1.98%; in [10] it was 1.22%; in experiment [11] it was 7.95%.
Consider `Cc1nc(C)n(C2CCCN(C(=O)CCc3ccncc3)C2)n1` (stereo unspecified), for which the Percent Effect is -5.25% in experiment [1]; 16.2% in experiment [2]; 0.169% in [3]; 8.78% in experiment [4]; 2.34% in experiment [5]; 4.17% in experiment [6]. In addition, the Percent Effect in experiment [7] was 6.34%; in experiment [8] it was 0.916%; in [9] it was 12.9%; in [10], 11%; in [11], -8.81%.
Turning to `O=C(Nc1nccs1)N(CCO)Cc1ccsc1`, the Percent Effect is -1.95% in experiment [1]; 13.2% in [2]; -2.9% in [3]; -1.76% in [4]; 5.08% in experiment [5]; -2.3% in experiment [6]. Further, the Percent Effect in [7] is 11.5%; in experiment [8], -0.668%; in experiment [9], 8.33%; in experiment [10] it was 29.3%; in experiment [11], -13.6%.
Take `CC(C)(C)N1CC(C(=O)N2CCN(CCc3ccccc3)CC2)CC1=O` (stereo unspecified): the Percent Effect was -1.55% in experiment [1]; 5.33% in experiment [2]; -2.2% in [3]; 1.39% in experiment [4]; -3.6% in experiment [5]; 1.56% in experiment [6]. The Percent Effect is 17.1% in experiment [7]; 32.1% in experiment [8]; 4.92% in [9]; 11.1% in experiment [10]; -6.21% in experiment [11].
`CCOC(=O)CCCNC(=O)CN1CCN(c2ncccn2)CC1`: the Percent Effect in [1] was -2.22%; in experiment [2], 7.79%; in [3], -1.07%; in experiment [4], 5.04%; in experiment [5], -3.64%; in experiment [6] it was -112%. Also, the Percent Effect was 17.5% in experiment [7]; 2.75% in [8]; 5.38% in experiment [9]; 8.64% in [10]; -0.631% in [11].
In the case of `O=C(c1cnco1)N1C[C@@H]2CC[C@H](Oc3cccc(F)c3)[C@@H]2C1`, the Percent Effect in [1] is -9.68%; in experiment [2], 12.2%; in experiment [3] it was 2.91%; in [4], 6.76%; in experiment [5], 0.988%; in [6], -4.41%. The Percent Effect in [7] was 10.9%; in experiment [8], 9.56%; in experiment [9] it was 3.23%; in [10], 11.7%; in experiment [11] it was -8.63%.
With `CC(C)(C)c1nc(CN2CCCC2CCc2ccccc2)no1` (stereo unspecified), the Percent Effect is -4.12% in experiment [1]; -2.6% in experiment [2]; 4.97% in [3]; -2.77% in experiment [4]; -6.18% in experiment [5]; -0.712% in [6]. The Percent Effect in experiment [7] is -5.91%; in experiment [8] it was 27.2%; in experiment [9] it was 0.971%; in experiment [10], -14.6%; in experiment [11] it was 1.21%.
Take `Cc1nc(CC(=O)N2CCC[C@H]2c2nc(C(C)C)no2)cs1`: the Percent Effect is -6.79% in experiment [1]; -1.39% in experiment [2]; 0.72% in experiment [3]; -1.32% in experiment [4]; 1.26% in experiment [5]; 3.09% in [6]. The Percent Effect in experiment [7] was 7.19%; in experiment [8], -13.6%; in experiment [9], 3.16%; in [10], 5.13%; in experiment [11] it was -0.504%.
In the case of `CN(C)CCNC(=O)CNC(=O)N1CCc2c([nH]c3ccc(Cl)cc23)C1`, the Percent Effect is -4.87% in experiment [1]; -1.33% in [2]; 9.82% in experiment [3]; 0.772% in experiment [4]; -2.55% in experiment [5]; -9.33% in [6]. Also, the Percent Effect in [7] was 0.185%; in experiment [8], -14.7%; in experiment [9] it was -1.06%; in [10] it was -7.69%; in [11], -0.829%.

The values are drawn from ChEMBL document CHEMBL3988442, “University of Dundee, Small-Polar-MMV Screening Library” (2021).
